The record followed here is PubChem BioAssay (NCI).

Structures are written as SMILES. The panel holds about 79,000 compounds, 15% with a hit somewhere; the sample as a whole holds those more often. Unmarked numbers belong to inactive results. The source made the active and inactive calls. Rule as the data show it: active = growth inhibition above about 70%; inactive = the rest.

Assay [1] is described as follows: NCI Yeast Anticancer Drug Screen. Data for the rad50 strain (AID 155).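 Also: 0% = growth of vehicle-only cultures of the same strain.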 Particulars: S. cerevisiae rad50 strain growth inhibition, hits give high values. Summed up:
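Readout: growth inhibition relative to vehicle-treated cultures. Compound exposure was carried out in a genetically defined yeast strain deficient in DNA damage repair.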

Assay [2] in a line: NCI Yeast Anticancer Drug Screen. Data for the mec2-1 strain (AID 157). As to conditions: S. cerevisiae mec2-1 strain, hits give high values. An outline of the steps: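 mec2-1 yeast strain, carrying an alteration in DNA damage repair or cell cycle control, was exposed to compounds; growth inhibition was measured relative to vehicle-treated controls.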
The nature of assay [3]: NCI Yeast Anticancer Drug Screen. Data for the sgs1 mgt1 strain (AID 161).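 Also: 0% = growth of cultures given vehicle only.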 Particulars: S. cerevisiae sgs1 mgt1 strain, hits give high values. Summed up:
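Yeast cells carrying a defined DNA-repair defect were exposed to test compounds. Growth inhibition was measured relative to vehicle-treated controls.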

A short description of assay [4]: NCI Yeast Anticancer Drug Screen. Data for the cln2 rad14 strain (AID 165).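 Also: 0% = growth equal to vehicle treated cultures.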 Particulars: S. cerevisiae cln2 rad14 strain, hits give high values. Summed up:
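Yeast carrying cln2 and rad14 alterations (cell cycle control and DNA damage repair) were exposed to compounds. Growth inhibition was measured against vehicle-treated controls.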

A short description of assay [5]: NCI Yeast Anticancer Drug Screen. Data for the bub3 strain (AID 167). As to conditions: S. cerevisiae bub3 mutant strain, hits give high values. An outline of the steps:
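Readout: yeast growth inhibition, expressed relative to vehicle-only wells. The test organism is a mutant strain from a panel with lesions in DNA repair or checkpoint genes.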

A short description of assay [6]: NCI Yeast Anticancer Drug Screen. Data for the mlh1 rad18 strain (AID 175). Particulars: S. cerevisiae mlh1 rad18 strain growth inhibition, hits give high values. An outline of the steps:
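Growth inhibition of the yeast strain was measured after compound exposure and expressed relative to vehicle-treated controls. The strain carries defined defects in DNA damage repair.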

Where [7] appears, read: at 5.0 µM (retest, dose inferred, filed as 0.5).
Where [8] appears, read: at 50.0 µM (retest, dose inferred, filed as 5.0).

As to `CC1C(c2ccc3c(c2)OCO3)c2cc3c(cc2OC1N1CCOCC1)OCO3` (stereo not given), the growth inhibition in assay [1] (setting [7]) was 28%; in assay [1] (setting [8]), 49%; in assay [1] (at 50.0 µM), 21.3%; in assay [2] (setting [7]), 19%; in assay [2] (setting [8]) it was 36%; in assay [2] (at 50.0 µM), 7.3%. In addition, the growth inhibition in assay [3] (setting [7]) is 17%; in assay [3] (setting [8]), 38%; in assay [3] (at 50.0 µM), -18.1%; in assay [4] (setting [7]), 25%; in assay [4] (setting [8]) it was 27%; in assay [4] (at 50.0 µM), 3.7%. Besides, the growth inhibition in assay [5] (setting [7]) was 27%; in assay [5] (setting [8]), 28%; in assay [5] (at 50.0 µM), 18.7%; in assay [6] (setting [7]), 27%; in assay [6] (setting [8]) it was 46%; in assay [6] (at 50.0 µM), 20.3%.

On to `O=C1OC2(Cc3ccccc31)c1ccccc1-c1ccccc12`, for which the growth inhibition in assay [1] (setting [7]) is -5%; in assay [1] (setting [8]), -1%; in assay [1] (at 50.0 µM) it was 20.8%; in assay [2] (setting [7]), -4%; in assay [2] (setting [8]), -11%; in assay [2] (at 50.0 µM), 25.9%. Further, the growth inhibition in assay [3] (setting [7]) is -6%; in assay [3] (setting [8]), 38%; in assay [3] (at 50.0 µM), 41%; in assay [4] (setting [7]), -5%; in assay [4] (setting [8]), -15%; in assay [4] (at 50.0 µM), 17.6%. The growth inhibition is -10% in assay [5] (setting [7]); -7% in assay [5] (setting [8]); 9.45% in assay [5] (at 50.0 µM); -19% in assay [6] (setting [7]); -9% in assay [6] (setting [8]); 27.8% in assay [6] (at 50.0 µM).

On to `COc1ccc(/C=c2\sc3nnc(CCC(=O)Nc4cccc(C(F)(F)F)c4)n3c2=O)cc1`, for which the growth inhibition is -2% in assay [1] (setting [7]); 28% in assay [1] (setting [8]); 29.9% in assay [1] (at 50.0 µM); 0% in assay [2] (setting [7]); 43% in assay [2] (setting [8]); 53.4% in assay [2] (at 50.0 µM). The growth inhibition is -2% in assay [3] (setting [7]); 51% in assay [3] (setting [8]); 44.9% in assay [3] (at 50.0 µM); 1% in assay [4] (setting [7]); 21% in assay [4] (setting [8]); 22.1% in assay [4] (at 50.0 µM). The growth inhibition in assay [5] (setting [7]) was 0%; in assay [5] (setting [8]) it was 38%; in assay [5] (at 50.0 µM) it was 29.6%; in assay [6] (setting [7]), -3%; in assay [6] (setting [8]), 47%; in assay [6] (at 50.0 µM) it was 76.8% (active).

For `Cn1c(N)c(NC(=O)CCl)c(=O)n(C)c1=O`, the growth inhibition is 21% in assay [1] (setting [7]); 20% in assay [1] (setting [8]); 16.4% in assay [1] (at 50.0 µM); 3% in assay [2] (setting [7]); 5% in assay [2] (setting [8]); -5.8% in assay [2] (at 50.0 µM). Moreover, the growth inhibition in assay [3] (setting [7]) was -13%; in assay [3] (setting [8]), -2%; in assay [3] (at 50.0 µM), -16.9%; in assay [4] (setting [7]) it was 1%; in assay [4] (setting [8]), 2%; in assay [4] (at 50.0 µM), 12.8%. Also, the growth inhibition in assay [5] (setting [7]) is 8%; in assay [5] (setting [8]), 7%; in assay [5] (at 50.0 µM) it was -2.45%; in assay [6] (setting [7]) it was 7%; in assay [6] (setting [8]), 0%; in assay [6] (at 50.0 µM) it was 16.9%.

Consider `CC(CO)(Nc1ccc([N+](=O)[O-])cc1[N+](=O)[O-])C(=O)O` (stereo not given), for which the growth inhibition in assay [1] (setting [7]) was 21%; in assay [1] (setting [8]) it was 99% (active); in assay [1] (at 50.0 µM), 97.1% (active); in assay [2] (setting [7]) it was 14%; in assay [2] (setting [8]) it was 99% (active); in assay [2] (at 50.0 µM), 99% (active). The growth inhibition in assay [3] (setting [7]) is 10%; in assay [3] (setting [8]) it was -22%; in assay [3] (at 50.0 µM), 98.1% (active); in assay [4] (setting [7]), 1%; in assay [4] (setting [8]), 99% (active); in assay [4] (at 50.0 µM), 70.1% (active). In addition, the growth inhibition in assay [5] (setting [7]) is 1%; in assay [5] (setting [8]), 99% (active); in assay [5] (at 50.0 µM), 95% (active); in assay [6] (setting [7]), 6%; in assay [6] (setting [8]) it was 99% (active); in assay [6] (at 50.0 µM) it was 97.5% (active).

As to `CN(C(=S)c1ccccc1)c1ccccc1`, the growth inhibition in assay [1] (setting [7]) was -166%; in assay [1] (setting [8]), -132%; in assay [1] (at 50.0 µM) it was 97.4% (active); in assay [2] (setting [7]) it was -45%; in assay [2] (setting [8]) it was -56%; in assay [2] (at 50.0 µM), 82% (active). Besides, the growth inhibition in assay [3] (setting [7]) is -63%; in assay [3] (setting [8]), -61%; in assay [3] (at 50.0 µM) it was 69.2%; in assay [4] (setting [7]), -61%; in assay [4] (setting [8]), -65%; in assay [4] (at 50.0 µM) it was 58.7%. The growth inhibition is -81% in assay [5] (setting [7]); -80% in assay [5] (setting [8]); 96.6% (active) in assay [5] (at 50.0 µM); -150% in assay [6] (setting [7]); -131% in assay [6] (setting [8]); 91.7% (active) in assay [6] (at 50.0 µM).

In the case of `O=c1ccccn1CCc1cccc2cc(O)ccc12`, the growth inhibition in assay [1] (setting [7]) is -3%; in assay [1] (setting [8]), -1%; in assay [1] (at 50.0 µM), 12.9%; in assay [2] (setting [7]), -2%; in assay [2] (setting [8]) it was 4%; in assay [2] (at 50.0 µM) it was 9.25%. Also, the growth inhibition is -3% in assay [3] (setting [7]); -3% in assay [3] (setting [8]); 10.6% in assay [3] (at 50.0 µM); -1% in assay [4] (setting [7]); -12% in assay [4] (setting [8]); -12.3% in assay [4] (at 50.0 µM). For the same compound, the growth inhibition in assay [5] (setting [7]) is 0%; in assay [5] (setting [8]) it was 4%; in assay [5] (at 50.0 µM), 71% (active); in assay [6] (setting [7]) it was -3%; in assay [6] (setting [8]), 3%; in assay [6] (at 50.0 µM), 23.2%.

With `Cc1nc(N)sc1N=Nc1cccc(Cl)c1Cl`, the growth inhibition in assay [1] (setting [7]) was -5%; in assay [1] (setting [8]), 39%; in assay [1] (at 50.0 µM), 71.5% (active); in assay [2] (setting [7]) it was -8%; in assay [2] (setting [8]), 56%; in assay [2] (at 50.0 µM) it was 50.4%. In addition, the growth inhibition in assay [3] (setting [7]) is 3%; in assay [3] (setting [8]), 70% (active); in assay [3] (at 50.0 µM), 66.2%; in assay [4] (setting [7]), 0%; in assay [4] (setting [8]), 4%; in assay [4] (at 50.0 µM) it was 53.8%. The growth inhibition in assay [5] (setting [7]) is -2%; in assay [5] (setting [8]) it was 23%; in assay [5] (at 50.0 µM), 75.8% (active); in assay [6] (setting [7]), 21%; in assay [6] (setting [8]) it was 79% (active); in assay [6] (at 50.0 µM), 84.2% (active).

`CCOC(=O)/C=C(\C)Sc1cc(O)c2ccccc2c1O`: the growth inhibition in assay [1] (setting [7]) was -3%; in assay [1] (setting [8]) it was 22%; in assay [1] (at 50.0 µM), 68.9%; in assay [2] (setting [7]), -1%; in assay [2] (setting [8]), 28%; in assay [2] (at 50.0 µM), 79.5% (active). The growth inhibition in assay [3] (setting [7]) is 1%; in assay [3] (setting [8]), 37%; in assay [3] (at 50.0 µM), 72.5% (active); in assay [4] (setting [7]) it was 1%; in assay [4] (setting [8]), 3%; in assay [4] (at 50.0 µM) it was 8%. For the same compound, the growth inhibition in assay [5] (setting [7]) was -5%; in assay [5] (setting [8]), 15%; in assay [5] (at 50.0 µM), 73% (active); in assay [6] (setting [7]) it was -2%; in assay [6] (setting [8]) it was 53%; in assay [6] (at 50.0 µM), 76.1% (active).

As for `O=CNNC(=O)Nc1ccc(Cl)cc1`, the growth inhibition in assay [1] (setting [7]) was 19%; in assay [1] (setting [8]), 25%; in assay [1] (at 50.0 µM), -1.5%; in assay [2] (setting [7]), 10%; in assay [2] (setting [8]), 14%; in assay [2] (at 50.0 µM) it was -3.75%. For the same compound, the growth inhibition in assay [3] (setting [7]) is 20%; in assay [3] (setting [8]), 11%; in assay [3] (at 50.0 µM), -8.8%; in assay [4] (setting [7]), 32%; in assay [4] (setting [8]) it was 19%; in assay [4] (at 50.0 µM) it was 22.1%. Besides, the growth inhibition in assay [5] (setting [7]) is 4%; in assay [5] (setting [8]) it was 0%; in assay [5] (at 50.0 µM), 14.6%; in assay [6] (setting [7]), 20%; in assay [6] (setting [8]), 21%; in assay [6] (at 50.0 µM) it was 7.2%.
